Compounds with a hit are over-represented: about 3.4% of the library has one in this group of screens.
ADAM17 inh: inhibits human ADAM17; P78536; hit rate 0.83% among 370,000; inhibition, % at 6.95 µM; AID 720648; recombinant ADAM17, EDANS/DABCYL FRET peptide cleavage;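 active means inhibition above the mean of compounds lying between control limits plus 3 SD, set per campaign, cut at about 8.5% in these data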
sPLA2-III inh: Inhibits HGIII-sPLA2 liposome hydrolysis, primary screen; hit rate 0.56% among 370,000; inhibition, % at 12.2 µM; AID 743126; QFRET BODIPY PC-A2 liposome hydrolysis, fluorescence; Q9NZ20;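 active means inhibition above mean plus 3 SD of compounds lying within the high and low control bounds, cut at about 19% in these data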
Target sequence (Q9NZ20 whole entry, looked up): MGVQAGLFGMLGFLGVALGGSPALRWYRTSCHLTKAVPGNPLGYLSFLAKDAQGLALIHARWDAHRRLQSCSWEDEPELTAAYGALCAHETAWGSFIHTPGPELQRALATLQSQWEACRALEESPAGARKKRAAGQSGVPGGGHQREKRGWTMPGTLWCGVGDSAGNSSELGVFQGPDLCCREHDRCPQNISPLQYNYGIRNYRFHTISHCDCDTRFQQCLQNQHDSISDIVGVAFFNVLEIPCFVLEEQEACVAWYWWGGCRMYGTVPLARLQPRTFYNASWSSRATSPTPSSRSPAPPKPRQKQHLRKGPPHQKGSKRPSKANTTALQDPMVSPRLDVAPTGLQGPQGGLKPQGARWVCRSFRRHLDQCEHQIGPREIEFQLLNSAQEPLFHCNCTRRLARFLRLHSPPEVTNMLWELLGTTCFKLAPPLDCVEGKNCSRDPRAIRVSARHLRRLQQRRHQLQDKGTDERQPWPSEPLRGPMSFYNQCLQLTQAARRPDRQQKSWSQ
ADAM10 inh: inhibitors of human ADAM10; inhibition, % at 7 µM; hit rate 0.62% among 370,000; recombinant ADAM10, EDANS/DABCYL FRET peptide cleavage, 3 h;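 active means inhibition above a per-campaign cutoff equal to the mean of compounds falling between control-based bounds plus 3 SD, cut at about 20% in these data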
KLK7 zymogen act: activates the human kallikrein-7 zymogen. purified proKLK7, EDANS-DABCYL substrate fluorescence; 100% is mature enzyme control, 0% vehicle. activation, % at 7 µM. AID 652039. hit rate 0.9% among 370,000. P49862;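 active means activation above the mean of all tested compounds plus 3 SD, computed per campaign excluding outliers beyond control limits, cut at about 13% in these data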
CendR NRP1 mod: NRP-1/CendR interaction modulation; FAM-RPARPAR peptide binding to NRP-1, fluorescence polarization; inhibition, % at 25 µM; hit rate 0.85% among 360,000;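 active means inhibition or corrected inhibition above about 18%, plus a signal ratio from 0.5 to 1.5, limit read from the data, passing the limit was not always enough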
KLK7 act conf: proKLK7 activation, confirmation | shares compounds with KLK7 zymogen act | purified proKLK7, EDANS-DABCYL substrate fluorescence; scaled: vehicle 0, mature enzyme 100 | activation, % at 7 µM | hit rate 68% among 3,200 | AID 686949;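 active means activation, as change over the incubation, above the mean of all tested compounds plus 3 SD, cut at about 13% in these data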
EDANS interfere: counter-screen for kallikrein-7 activators: EDANS-DABCYL optical interference. AID 686952. shares compounds with KLK7 zymogen act. activation, % at 7 µM. hit rate 80% among 3,200. EDANS-DABCYL substrate fluorescence interference, no enzyme, 4 h; solvent 0%, active enzyme control 100%;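 active means activation above the all-compound mean plus 3 SD, ignoring values outside control-based bounds, cut at about 4.8% in these data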;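 further: value is the 4 h activation minus the activation read at time zero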
EDANS interf: optically interferes with EDANS-DABCYL fluorescence, kallikrein-7 activator counter-screen; shares compounds with KLK7 zymogen act; EDANS-DABCYL peptide fluorescence interference, no enzyme; EC50, µM; hit rate 20% among 250; AID 720493;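 active means compounds that raise the fluorescence signal in this interference counterscreen, with EC50 at or below 10 µM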;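 further: intact quenched peptide substrate alone read at 355 nm excitation and 520 nm emission; signal is fluorescence gain from T0 to T4 after four hours at room temperature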
Each line names hits and unclear results; the compound was inactive in the other large screens (follow-up assays come after a bar, where shown).

CCOC(=O)C1CCN(C(=O)Nc2ccc3nccnc3c2)CC1	KLK7 zymogen act 14 | KLK7 act conf 71 | EDANS interfere 71
COc1cc2c(cc1OC)C(c1ccccc1)CC2=O (stereo not given)	none
CCOc1ccccc1Oc1c(C)oc2cc(OC(=O)c3ccco3)ccc2c1=O	KLK7 zymogen act 27.8 | KLK7 act conf 272.2 | EDANS interfere 237.7
COc1ccc(CN2CCC(CNC(=O)NC3CCCC3)CC2)cc1	none (no result: CendR NRP1 mod)
Cc1cc(=O)oc2cc(NC(=O)c3cc(F)ccc3F)ccc12	none
N#Cc1ccccc1OCC(=O)OCC(=O)c1ccc2c(c1)NC(=O)CO2	none
COCCCN1CCC2(CCC(c3ccccc3)CC2)C1=O (stereo not given)	none (no result: CendR NRP1 mod)
C=C1CN(CC(=O)OC)S(=O)(=O)c2ccccc21	none
O=c1cc(NS(=O)(=O)c2ccccc2)nc(SCc2c(Cl)cccc2Cl)[nH]1	none
COc1ccc2[nH]c(=O)cc(C(=O)O)c2c1	KLK7 zymogen act 20 | KLK7 act conf 39 | EDANS interfere 45
O=C(CNS(=O)(=O)c1cccc2ccccc12)N1CCN(c2ncccn2)CC1	none (no result: CendR NRP1 mod)
N#Cc1c(=O)c2nc(NCc3ccccc3)ncc2n2ccccc12	KLK7 zymogen act 19 | KLK7 act conf 24 | EDANS interfere 26
Cc1ccccc1S(=O)(=O)N1[C@@H](c2ccccc2)C(C(=O)O)=CC[C@H]1c1ccc(Cl)cc1	none
Cc1ccc(/C=C2\Oc3c(ccc(O)c3CN3CCN(CCO)CC3)C2=O)cc1	KLK7 zymogen act 96 | KLK7 act conf 79 | EDANS interfere 73
COCCn1c(C)nnc1SCC(=O)Nc1ccccc1[N+](=O)[O-]	KLK7 zymogen act 39.4 | KLK7 act conf inactive | EDANS interfere inactive
CCC(=O)Oc1ccc2c(C)c(Cl)c(=O)oc2c1	KLK7 zymogen act 40.0 | KLK7 act conf 671.6 | EDANS interfere 655.1
CC(=O)N1CCN(C(=O)c2cc3ccccc3o2)CC1	none
C(=N\Nc1ccc2ccccc2n1)/c1ccc2c(c1)OCCO2	none
N#Cc1c(N)n(-c2cccc(C(=O)O)c2)c2nc3ccccc3nc12	KLK7 zymogen act 62 | KLK7 act conf 68 | EDANS interfere 65
N=c1c(C(=O)NC2CCCC2)cc2c(=O)n3ccccc3nc2n1C1CCCC1	KLK7 zymogen act 50 | KLK7 act conf inactive | EDANS interfere inactive
Cc1cc(C)c2c(N)c(C(=O)Nc3nccs3)sc2n1	KLK7 zymogen act 120 | KLK7 act conf inactive | EDANS interfere inactive
Cc1cc(=O)oc2cc3c(cc12)OCCN3	KLK7 zymogen act 67 | KLK7 act conf 76 | EDANS interfere 83
Nc1ccc(-c2ccc(C(=O)O)s2)cn1	KLK7 zymogen act 19 | KLK7 act conf 73 | EDANS interfere 82
C[C@@]12C(=O)N(c3cccc(Cl)c3)C(=O)N1[C@@H]1c3ccccc3OC[C@@H]1[C@H]2c1ccccc1	none
CC(=O)Oc1ccc2c3c(c(=O)oc2c1C)CCCC3	KLK7 zymogen act 168 | KLK7 act conf 531 | EDANS interfere 500
CC(C)C1CC(N(C)C)=CC(=S)N1 (stereo not given)	none (no result: CendR NRP1 mod)
COc1ccc(CN2CCC(CNC(=O)Nc3ccccc3)CC2)cc1	none (no result: CendR NRP1 mod)
O=S(=O)(c1ccc(F)cc1)N1CCN(c2ccc(F)cc2)CC1	none
CCOC(=O)c1cc2c(=O)n3ccccc3nc2n(CC2CCCO2)c1=NC(=O)/C=C/c1ccccc1 (stereo not given)	KLK7 zymogen act 92.2, CendR NRP1 mod 29.4 | KLK7 act conf 16.1 | EDANS interfere inactive | EDANS interf inactive
Cc1ccc2c(c1)C1NC(=S)NC(C)(O2)C1C(=O)Nc1ccc(Cl)cc1 (stereo not given)	none
Clc1ccc2nc3ccccn3c2c1	KLK7 zymogen act 22.4 | KLK7 act conf 41.1 | EDANS interfere 43.8
Cc1c(C)c2cc(Cl)c(O)c(CN(C)C)c2oc1=O	KLK7 zymogen act 74 | KLK7 act conf 63 | EDANS interfere 65
CC(=O)c1ccc(/C=C/c2nc3ccccc3n2C)o1	KLK7 zymogen act 40 | KLK7 act conf 71 | EDANS interfere 71
O=C(Nc1cccc(S(=O)(=O)N2CCOCC2)c1)c1ccco1	none
O=C(CNc1cccc(C(F)(F)F)c1)Nc1cccc(S(=O)(=O)N2CCCC2)c1	none
CCOc1ccc(C2C(C(=O)Nc3ccc(F)cc3)=C(C)Nc3nc(CCCO)nn32)cc1 (stereo not given)	none
COc1cc2c(cc1OC)C(=O)CC(C)S2 (stereo not given)	KLK7 zymogen act 13.8 | KLK7 act conf 31.9 | EDANS interfere 26.2
COc1ccc(-c2cc(C(=O)NC3CC3)c3ccccc3n2)cc1	KLK7 zymogen act 42 | KLK7 act conf 25 | EDANS interfere 15 | EDANS interf inactive
CCN1C(=O)c2cccc3c(S(=O)(=O)N(C)C)ccc1c23	KLK7 zymogen act 65 | KLK7 act conf 73 | EDANS interfere 75
COc1cc2c(cc1OC)C(c1cc(OC)c(OC)c(OC)c1)C1(O)C(=O)OCC1(O)C2 (stereo not given)	KLK7 zymogen act 57 | KLK7 act conf inactive | EDANS interfere inactive
COc1cc(-c2cc(C(=O)Nc3cc(S(=O)(=O)N4CCOCC4)ccc3C)c3ccccc3n2)cc(OC)c1OC	KLK7 zymogen act 211.0 | KLK7 act conf 232.9 | EDANS interfere 315.7
COc1cc2sc3cc(NCCCN4CCOCC4)ccc3c(=O)c2cc1OC	none
Cc1ccc2[nH]c3c(c2c1)SC(C)(C)CC3=O	KLK7 zymogen act 15.3 | KLK7 act conf 12.7 | EDANS interfere 16.2
O=C(O)c1cc(-c2ccccc2)nc2nc(N3CCCCC3)sc12	KLK7 zymogen act 16 (no result: CendR NRP1 mod) | KLK7 act conf 44 | EDANS interfere 41
Cc1nn2cc(-c3ccccc3)nc2[nH]c1=O	KLK7 zymogen act 49 | KLK7 act conf 74 | EDANS interfere 80

Screening results from PubChem.
